These results are taken from ChEMBL document CHEMBL1201862, “PubChem BioAssay data set” (2004).

Potency and affinity values are given separately. These assays gave more results; the selection is not random.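 Five compound concentrations were applied to cells in 96-well plates for 48 hours; endpoints were derived by simple linear interpolation of the resulting dose-response curve. At the GI50, growth is halved.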

Assay in all cases: NCI tumour cell line growth inhibition, 48 h
The test system of experiment [1] is DMS-273.
Experiment [2] deals with LXFL 529.
In experiment [3] the test system is RXF 631.
Experiment [4] deals with SNB-78.
Experiment [5] concerns XF498.
Experiment [6] has as its system DLD-1.
In experiment [7] the test system is HOP-18.
The subject of experiment [8] is KM-20L2.

For the substance “cis-Bis[[(trimethylsilyl)methyl]amino]tetrachloroplatinum(IV), CHEMBL2146191”, the GI50 in experiment [1] worked out at 12.1 µM; in experiment [2], 2.15 µM; in experiment [3], 3.41 µM; in experiment [4] it was 7.36 µM; in experiment [5], 11 µM.

Regarding “mu-(1,7-nanodiamine-N,N')bis-(cis-aminedichloroplatimum (II)), CHEMBL2146215”, the GI50 stood at 36.2 µM in experiment [6]; 4.54 µM in experiment [1]; 84.1 µM in experiment [7]; 35.9 µM in experiment [8]; 46.2 µM in experiment [2]; 47.2 µM in experiment [3]. This substance also displayed a GI50 in experiment [4] of 48.8 µM.

“[Bis(aminomethyl)tetramethylenesilane]tetrachloropaltinum(IV), CHEMBL2146189”: the GI50 in experiment [6] was 11.8 µM; in experiment [7], 24.3 µM; in experiment [8], 2.99 µM; in experiment [2], 12.2 µM; in experiment [3] it was 7.26 µM; in experiment [5], 3.56 µM.

“[Bis(aminomethyl)dimethylsilane]dichloroplatinum (II), CHEMBL2146201”: the GI50 is 5.62 µM in experiment [1]; 44.2 µM in experiment [2]; over 100 µM in experiment [3]; 16.7 µM in experiment [4]; 17.2 µM in experiment [5].

For CISPLATIN, CHEMBL11359, the GI50 amounted to 6.03 µM in experiment [6]; 7.71 µM in experiment [7]; 7.48 µM in experiment [8]; 4.83 µM in experiment [2]; 1.49 µM in experiment [4].

On to “[Bis(aminomethyl)ethylmethylsilane]tetrachloroplatinum(IV), CHEMBL2146192”, for which the GI50 in experiment [1] turned out to be 0.587 µM; in experiment [2], 6.22 µM; in experiment [3] it was 14.3 µM; in experiment [4], 3.35 µM; in experiment [5], 4.22 µM.

In the case of “[Bis(aminomethyl)tetramethylenesilane]dichloropaltinum(II), CHEMBL2146205”, the GI50 in experiment [6] came out at 39.1 µM; in experiment [1], 14.6 µM; in experiment [7], 43.5 µM; in experiment [8], 24.4 µM; in experiment [2], 27.4 µM; in experiment [3], 49.3 µM. The GI50 in experiment [5] stood at 28 µM.

For “[Bis(aminomethyl)dimethylsilane]tetrachloroplatinum(IV), CHEMBL2146190”, the GI50 was determined as 12.8 µM in experiment [6]; 1.02 µM in experiment [1]; 3.58 µM in experiment [8]; 14.2 µM in experiment [2]; 34.9 µM in experiment [3]; 3.22 µM in experiment [4]. In experiment [5], this substance returned a GI50 of 2.9 µM.

As to “[Bis(aminomethyl)pentamethylenesilane]tetrachloropaltinum(IV), CHEMBL2146204”, the GI50 in experiment [6] was determined as 4.58 µM; in experiment [7] it was 42.6 µM; in experiment [8], 3.14 µM; in experiment [2], 4.97 µM; in experiment [3], 4.63 µM; in experiment [5] it was 2.86 µM.

“[Bis(aminomethyl)pentamethylenesilane]dichloropaltinum(II), CHEMBL2146202”: the GI50 in experiment [6] is 31.1 µM; in experiment [7] it was 37.7 µM; in experiment [8], 12.2 µM; in experiment [2], 12.9 µM; in experiment [3], 18.4 µM; in experiment [5], 11.5 µM.

Take “[Bis(aminomethyl)diethylsilane]tetrachloroplatinum(IV), CHEMBL2146203”: the GI50 in experiment [6] turned out to be 8.65 µM; in experiment [7] it was 13 µM; in experiment [8] it was 1.45 µM; in experiment [2], 4.34 µM; in experiment [3], 4.21 µM; in experiment [5], 2.77 µM.
